Bioassay records as filed in PubChem BioAssay.
NPC1 promoter act: NPC1 promoter activation; actives 2.4% (n = 320,000); AID 485313; Huh7 NPC1 promoter luciferase reporter, 24 h; Potency, µM (highest dose often 9.22 µM), actives largely listed as activators; note: nearly all actives have a fitted effect of over 60% in size
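Luminescence from an NPC1 promoter-driven luciferase reporter in stably transfected Huh7 cells was measured after 24 h compound treatment at 37 °C, followed by 10 min ambient incubation with luciferase detection reagent.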
Rab9 prom act: activates the Rab9 promoter | Huh7 Rab9 promoter-luciferase reporter, luminescence, 24 h | Potency, µM (titrated, usually from 9.22 µM), usual class: activators | actives 2.8% (n = 320,000); note: nearly all actives have a fitted effect of over 60% in size
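Huh7 cells stably carrying Rab9 promoter–luciferase reporter, plated 1500 cells/well, compound added after 2 h and incubated 24 h at 37 °C; luciferase luminescence then read after 10 min with detection reagent.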
SMN2 splice up: SMN2 splice variant enhancement; HEK293 SMN2-luciferase splicing reporter, luminescence, 30-36 h; Potency, µM (top dose mostly 46.1 µM), most hits filed as activators; actives 2.8% (n = 210,000); AID 1458; note: nearly all actives have a fitted effect of over 55% in size
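HEK293 cells carry an SMN2 […]–luciferase reporter in which exon 7 inclusion puts luciferase in frame. Cells were plated 10-12 h before compound addition, then incubated 30-36 h at 37C. ONE-Glo luminescence was read; sodium butyrate at 4.5 mM final served as control.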
ELG1 genotoxic: induces genotoxicity in HEK293T cells with luciferase-tagged ELG1; HEK293T ELG1-luciferase reporter, luminescence, 16 h; Potency, µM (top dose mostly 46 µM), usual class: activators; actives 1.3% (n = 330,000); AID 504466; note: nearly all actives have a fitted effect of over 60% in size
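Genotoxic stress is detected as increased luminescence from luciferase-tagged ELG1 in HEK293T cells, measured with ONE-Glo after a 16 hr treatment at 37 °C.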
FLuc modulator: counter-screen for miR-21 project: firefly luciferase inhibitors or activators | Potency, µM (titrated, usually from 57.5 µM), most hits filed as inhibitors | actives 6.9% (n = 360,000) | AID 588342 | P08659 | purified FLuc, Km substrates, luminescence inhibition; note: nearly all actives have a fitted effect of over 55% in size
Target sequence (P08659 whole entry, looked up): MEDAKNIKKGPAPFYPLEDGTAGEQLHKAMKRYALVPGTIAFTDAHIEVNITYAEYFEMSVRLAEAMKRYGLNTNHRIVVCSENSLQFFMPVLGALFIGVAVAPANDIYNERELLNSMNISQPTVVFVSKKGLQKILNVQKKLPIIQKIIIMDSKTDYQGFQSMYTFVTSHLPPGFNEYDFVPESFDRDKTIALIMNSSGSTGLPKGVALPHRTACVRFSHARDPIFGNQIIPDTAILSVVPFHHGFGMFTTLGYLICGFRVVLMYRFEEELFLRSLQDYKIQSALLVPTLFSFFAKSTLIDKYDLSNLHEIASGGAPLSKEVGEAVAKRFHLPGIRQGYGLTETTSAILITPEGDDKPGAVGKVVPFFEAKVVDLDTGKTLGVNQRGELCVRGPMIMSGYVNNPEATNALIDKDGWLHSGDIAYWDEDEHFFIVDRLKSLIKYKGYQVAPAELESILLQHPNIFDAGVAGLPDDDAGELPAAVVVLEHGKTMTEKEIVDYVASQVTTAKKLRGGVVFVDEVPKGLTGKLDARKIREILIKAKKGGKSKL
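Purified P. pyralis luciferase (10nM final) with 10uM D-luciferin and 10uM ATP (Km levels) in 50mM Tris acetate pH 7.5, 10mM Mg acetate, 0.01% Tween-20, 0.05% BSA; qHTS 6-point titration, ~60 µM downward; luminescence read.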
Of the large screens only hits and unclear results are named; the others gave an inactive call. Hits are enriched below; roughly 7.5% of the tested compounds scored in any of these assays. Calls come from the whole dose curve; as a rule, active = well fitted curve in the direction sought with a large enough effect; inconclusive = small, poorly fitted or top-dose-only effect, or another doubt; inactive = no such curve, though single readings can be large; an effect the other way counts as inactive or inconclusive.

Cc1nn(C)c2c1c(C(F)(F)F)cc(=O)n2CC(=O)Nc1ccc(F)cc1F	none (no result: NPC1 promoter act, Rab9 prom act, SMN2 splice up, ELG1 genotoxic)
O=C(Nc1cccc(N2CCCC2)c1)c1cccs1	FLuc modulator 17µM
COc1ccccc1/C=C1\S/C(=N/NC(=O)c2cccc(Br)c2)NC1=O	FLuc modulator 9.53µM
Cc1ccc2nc(-c3ccccc3)cc(C(=O)NCC3CCCO3)c2c1 (configuration not stated)	FLuc modulator 5.4µM (no result: SMN2 splice up)
N#Cc1c(/N=C/c2cccnc2)sc2c1CCCC2	FLuc modulator 2.69µM (no result: SMN2 splice up)
CC(Sc1nc2ccccc2n1C)C(=O)Nc1ccc(N2CCOCC2)cc1 (configuration not stated)	FLuc modulator 17µM
Cc1ccc(CNC(=O)CSc2ncc3c(n2)-c2ccc(Cl)cc2N(Cc2ccccc2)S3(=O)=O)cc1	none (no result: NPC1 promoter act, Rab9 prom act, SMN2 splice up, ELG1 genotoxic)
COC(=O)c1cc(C(=O)N2CCN(c3ccccc3OC)CC2)cc([N+](=O)[O-])c1	FLuc modulator 21.3µM (no result: SMN2 splice up)
CC1CCCN(C(=O)COC(=O)c2n[nH]c3ccccc23)C1 (configuration not stated)	NPC1 promoter act inconclusive, Rab9 prom act inconclusive, ELG1 genotoxic 23µM, FLuc modulator 17µM
O=C(Nc1c(Cl)cccc1Cl)c1cc(-c2ccc3c(c2)OCO3)on1	none (no result: NPC1 promoter act, Rab9 prom act, ELG1 genotoxic)
CCCN1CCN(C(=O)c2cc(COc3ccc(F)c(F)c3)on2)CC1	ELG1 genotoxic inconclusive, FLuc modulator inconclusive (no result: SMN2 splice up)
CCCCOC(=O)c1ccc(Nc2ccc([N+](=O)[O-])cn2)cc1	none
O=c1[nH]ncc(N/N=C/c2ccccc2)c1Cl	ELG1 genotoxic inconclusive
O=C(CCc1ccccc1)N1CCc2c([nH]c3ccccc23)C1c1ccc(F)cc1 (configuration not stated)	none (no result: NPC1 promoter act, Rab9 prom act, SMN2 splice up, ELG1 genotoxic)
CCOc1nc(-c2ccccc2)ccc1-c1noc(-c2cccs2)n1	FLuc modulator inconclusive
Cc1ccc2nc(Cl)c3nnnn3c2c1	none
O=C(NC1CCCC1)c1ccc2c(=O)n(Cc3ccccc3)c(SCc3cccc(F)c3)nc2c1	none (no result: NPC1 promoter act, Rab9 prom act, SMN2 splice up, ELG1 genotoxic)
CCCCNc1nc(Oc2ccc(=O)n(-c3ccccc3)n2)nc(N(CC)CC)n1	none (no result: NPC1 promoter act, Rab9 prom act, ELG1 genotoxic)
N#Cc1cc(-c2ccccc2)cnc1Sc1ccccc1	FLuc modulator 21µM
Cc1ccccc1OCC(=O)OCC(=O)Nc1ccc2c(c1)OCCO2	none (no result: SMN2 splice up, FLuc modulator)
Cc1ccc(O)c(N=Nc2ccccc2)n1	NPC1 promoter act 18µM, Rab9 prom act 21µM, SMN2 splice up inconclusive (no result: ELG1 genotoxic, FLuc modulator)
CCCCC(=O)Nc1cccc(NC(=O)c2ccc(Br)o2)c1	Rab9 prom act inconclusive, SMN2 splice up 35.5µM
CC[C@H](C)[C@@H](NC(=O)O[C@@H]1Cc2cc(OC)ccc2O[C@H]1c1cccc(OC)c1)C(=O)OC	none (no result: NPC1 promoter act, Rab9 prom act, ELG1 genotoxic, FLuc modulator)
CC1CCCCN1c1nnc(NC(=O)c2cc(-c3ccc(Br)cc3)on2)s1 (configuration not stated)	none
O=C(c1ccc(Cl)cc1)c1cnc(-c2ccc(Cl)cc2)s1	SMN2 splice up inconclusive
Cc1ccc(S(=O)(=O)NCCC(=O)NCC(=O)Nc2c(C)cccc2C)cc1C	none (no result: SMN2 splice up)
COC(=O)C1=C(C(=O)OC)[C@@H]2N(C)c3ccccc3[C@@]23C[C@@H](C(=O)OC)N(S(=O)(=O)c2ccc(C#N)cc2)C3=N1	none (no result: NPC1 promoter act, Rab9 prom act, ELG1 genotoxic, FLuc modulator)
CCn1c(=O)c(C(=O)Nc2ccc(C(C)=O)cc2)nc2ccccc21	FLuc modulator 15µM (no result: NPC1 promoter act, Rab9 prom act, ELG1 genotoxic)
O=C(NCCC(=O)N1CCCCCCC1)c1ccc(Br)cc1	none (no result: SMN2 splice up)
O=[N+]([O-])c1cccc(C2=NC(c3ccccc3)CO2)c1 (configuration not stated)	NPC1 promoter act inconclusive, Rab9 prom act inconclusive, ELG1 genotoxic inconclusive, FLuc modulator 27µM
Cc1cccc(/C=C/c2nc3ccccc3c(=O)[nH]2)c1	NPC1 promoter act inconclusive, Rab9 prom act inconclusive, SMN2 splice up 4.47µM, ELG1 genotoxic 8.2µM, FLuc modulator 1.07µM
O=C(Nc1ccc2c(c1)OCCO2)c1ccc(Cl)cc1Cl	NPC1 promoter act 0.45µM, Rab9 prom act 0.28µM, ELG1 genotoxic inconclusive, FLuc modulator 1.2µM (no result: SMN2 splice up)
Cc1csc2ncc(C(=O)Nc3cccc(C(F)(F)F)c3)c(=O)n12	SMN2 splice up inconclusive, ELG1 genotoxic inconclusive
COc1ccc(S(=O)(=O)NC2CCc3ccccc32)cc1OC (configuration not stated)	none (no result: SMN2 splice up)
O=C(Nc1ccc(OC(F)(F)F)cc1)c1cnccn1	NPC1 promoter act 1.8µM, Rab9 prom act 2.8µM, ELG1 genotoxic inconclusive, FLuc modulator 12µM (no result: SMN2 splice up)
COc1cc(C(=O)OC2CSCC2NC(=O)c2ccccc2)cc(OC)c1OC (configuration not stated)	none (no result: SMN2 splice up)
CCCc1cc(C(=O)Nc2cc(Br)ccc2O)no1	SMN2 splice up inconclusive, ELG1 genotoxic 13µM, FLuc modulator inconclusive
COc1ccccc1-n1c(-c2ccc(Cl)cc2)c[nH]c1=S	none
O=C1CN(c2nc(-c3cccs3)nc3sc4c(c23)CCCC4)CCN1	SMN2 splice up inconclusive, ELG1 genotoxic inconclusive, FLuc modulator 6.01µM
O=C(N/N=C/c1ccc(-c2cccc([N+](=O)[O-])c2)o1)c1ccccc1O	Rab9 prom act inconclusive, FLuc modulator 11µM
C/C(N)=C(/C#N)C(=O)CSc1nc2ccc(C)cc2[nH]1	NPC1 promoter act 1.41µM, Rab9 prom act 1.12µM, SMN2 splice up 10µM, ELG1 genotoxic inconclusive, FLuc modulator 4.78µM
C=CCn1c(N)c(C(=O)Nc2ccc(C)cc2)sc1=S	NPC1 promoter act inconclusive, Rab9 prom act 2.82µM, ELG1 genotoxic inconclusive, FLuc modulator 1.2µM
COc1ccccc1NC(=O)Cn1cnc2c(nnn2-c2ccc(C)cc2)c1=O	none
CCc1nnc(NC(=O)CCC(=O)Nc2ccc(Cl)cc2)s1	none (no result: SMN2 splice up)
O=C(O)c1cccc(N2CCCC2=O)c1	none
Cc1ccc2[nH]c3c(NCc4ccccc4)ncnc3c2c1	FLuc modulator 24µM (no result: SMN2 splice up)
CC(=O)c1cccc(NC(=O)CSc2ccc(-c3ccco3)nn2)c1	FLuc modulator 23.9µM (no result: SMN2 splice up)
COc1ccc(OCc2cc(C(=O)O)c(C)o2)cc1	NPC1 promoter act inconclusive, Rab9 prom act inconclusive, FLuc modulator 2.1µM (no result: SMN2 splice up)
Cc1ccc(-c2noc(-c3ccccc3C(=O)N3CCN(C)CC3)n2)cc1	ELG1 genotoxic inconclusive, FLuc modulator inconclusive
COc1ccc(C(=O)Nc2ccc3cn[nH]c3c2)c(OC)c1	NPC1 promoter act inconclusive, Rab9 prom act inconclusive, SMN2 splice up 13µM, ELG1 genotoxic inconclusive, FLuc modulator 6µM
CCC1CN(C(=O)N2CCC(C(=O)NCCc3ccc(OC)cc3OC)CC2)c2ccccc2O1 (configuration not stated)	none (no result: SMN2 splice up)
COc1ccccc1OCC(=O)Nc1ccccc1C(=O)Nc1cccc(C(=O)O)c1	FLuc modulator inconclusive (no result: SMN2 splice up)
CC(=O)Nc1cccn(Cc2c(Cl)cccc2Cl)c1=O	none
CCCC1CCC(c2ccc(OCC)cc2)=CC1=O (configuration not stated)	NPC1 promoter act 2µM, Rab9 prom act 3.5µM, ELG1 genotoxic inconclusive, FLuc modulator 6.7µM (no result: SMN2 splice up)
c1cc(NNc2cccc(-c3nn[nH]n3)c2)cc(-c2nn[nH]n2)c1	none (no result: NPC1 promoter act, Rab9 prom act, ELG1 genotoxic, FLuc modulator)
